Assay [1] can be described thus: qHTS assay to identify small molecule agonists of the constitutive androstane receptor (CAR) signaling pathway - cell viability counter screen (AID 1224836). Also: nearly all actives have a fitted effect of over 45% in size. Also: potency is read from the fitted curve at half-maximal effect. Put shortly:
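Using CellTiter-Fluor, viability of HepG2 cells harbouring hCAR and CYP2B6-2.2kb was measured following 23 h incubation with a 15-concentration compound series plus PK11195 (0.75 uM final).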

Assay [2] is described as follows: qHTS assay to identify small molecule antagonists of the constitutive androstane receptor (CAR) signaling pathway - cell viability counter screen (AID 1224837). Also: nearly all actives have a fitted effect of over 45% in size. Also: potency is read from the fitted curve at half-maximal effect. Put shortly: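 Multiplexed cytotoxicity read-out for the CAR antagonist screen: double-stable HepG2-CYP2B6-hCAR cells co-treated with 50 nM CITCO (final) and compound over 15 concentrations, incubated 23 hr, then assessed by CellTiter-Fluor fluorescence.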
For orientation: Quantitative high-throughput screening tests each substance at several concentrations.

The target of assay [3] is Nuclear receptor subfamily 1 group I member 3 (Homo sapiens) (UniProt Q14994). Briefly: qHTS assay to identify small molecule antagonists of the constitutive androstane receptor (CAR) signaling pathway (AID 1224838). Also: nearly all actives have a fitted effect of over 40% in size. Also: potency is read from the fitted curve at half-maximal effect. An outline of the steps: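 Compounds were titrated across 15 concentrations onto HepG2 cells double-stably expressing hCAR and a CYP2B6-2.2kb reporter, together with 50 nM CITCO (final). After 24 h at 37 C, luciferase activity was measured by luminescence.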

Assay [4] has the same target. Nature of the assay: qHTS assay to identify small molecule agonists of the constitutive androstane receptor (CAR) signaling pathway (AID 1224839). Also: nearly all actives have a fitted effect of over 15% in size. Also: potency is read from the fitted curve at half-maximal effect. Put shortly:
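Double-stable HepG2 cells (hCAR, CYP2B6-2.2kb) seeded 4 h before compound addition. Exposure 24 h with 0.75 uM PK11195 final. Luciferase detected by ONE-Glo.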

Assay [5] can be described thus: qHTS assay to identify small molecule antagonists of the estrogen related receptor signaling pathway with the pleiotropic PPARgamma coactivator (PGC) from Tox21 10K library - cell viability counter screen (AID 1224840; active = well fitted cell-killing curve with a large enough effect in the repeat runs, not every such curve was filed as active; also: nearly all actives have a fitted effect of over 40% in size; also: potency is read from the fitted curve at half-maximal effect). An outline of the steps:
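Step one, plate 2,000 PGC/ERR cells per well; step two, incubate 6 h at 37 C/5% CO2; step three, pin-transfer compounds; step four, incubate 17.5 h; step five, add CellTiter-Fluor and read fluorescence after 30 min.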

Assay [6] deals with Thyrotropin receptor (Homo sapiens) (UniProt P16473). Briefly: qHTS assay to identify small molecule agonists of the thyroid stimulating hormone receptor (TSHR) signaling pathway (AID 1224843; calls by dose curve; also: nearly all actives have a fitted effect of over 45% in size; also: potency is read from the fitted curve at half-maximal effect). Put shortly: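 HEK293 cells stably bearing the thyrotropin receptor were plated at 800 cells/well and challenged with compound (30 min, RT). Accumulated cAMP was quantified via cAMP-d2 competing for cryptate-tagged antibody.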

Assay [7] is described as follows: qHTS assay to identify small molecule agonists of H2AX (AID 1224845; active = well fitted activation curve with a large enough effect in the signal ratio in the repeat runs, not every such curve was filed as active; the % refers to the signal ratio; also: potency is read from the fitted curve at half-maximal effect). Put shortly: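 Phospho-H2AX Ser139 measured by HTRF (ex 320 nm; em 665 and 620 nm) after 24 hr antibody incubation. Compounds, 15 concentrations, 0.76% DMSO, were applied to CHO-K1 cells for 3hr at 37C before lysis.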
Assay [8] is described as follows: qHTS assay to identify small molecule agonists of the hypoxia (HIF-1) signaling pathway (AID 1224846; active = well fitted activation curve with a large enough effect in the signal ratio in the repeat runs, not every such curve was filed as active; the % refers to the signal ratio). Put shortly: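 Steps: seed ME-180 HRE-bla cells (2,000/well, 0.5% dialyzed FBS); incubate 5 hrs at 37C; pin-transfer compounds or DMSO; incubate 17 hrs; add LiveBLAzer B/G substrate CCF4-AM; measure reporter activation by FRET.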
The nature of assay [9]: qHTS assay to identify small molecule agonists of H2AX - cell viability counter screen (AID 1224847; calls by dose curve; also: nearly all actives have a fitted effect of over 30% in size; also: potency is read from the fitted curve at half-maximal effect). An outline of the steps: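 Quantitative HTS viability measurement: CHO-K1 wild-type cells in serum (10% FBS) medium, short 3 hr drug exposure at 37C with 0.76% DMSO, CellTiter-Glo luminescent detection.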
Assay [10] in a line: qHTS assay to identify small molecule antagonists of the estrogen related receptor (ERR) signaling pathway from Tox21 library (AID 1224848). Also: nearly all actives have a fitted effect of over 50% in size. Also: potency is read from the fitted curve at half-maximal effect. Put shortly:
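Reading was by luminescence 30 min after ONE-Glo addition. Before that, ERR cells at 2,000 per well had rested 6 h at 37 C/5% CO2 and then received pin-tooled compounds in DMSO for 18 h at 37 C.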

The nature of assay [11]: qHTS assay to identify small molecule agonists of the estrogen related receptor (ERR) signaling pathway from Tox21 library (AID 1224849; calls by dose curve; also: nearly all actives have a fitted effect of over 15% in size). Conditions: ERR reporter cell line, ONE-Glo luciferase, 18 h; at 92.4 µM (top of the series) unless noted. An outline of the steps:
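Agonist signal is luciferase luminescence from an ERR reporter cell line treated 18 h at 37 C with DMSO-dissolved compounds, read 30 min after ONE-Glo addition at room temperature.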

Assay [12] in a line: qHTS RealTime-Glo MT Cell Viability Assay in HepG2 cells - 24 hour (AID 1224867). Also: nearly all actives have a fitted effect of over 50% in size. Also: potency is read from the fitted curve at half-maximal effect. Put shortly: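 Luminescence read-out: viable HepG2 cells reduce a prosubstrate to a NanoLuc substrate, giving a signal proportional to live cell number. Reads taken at 0, 8, 16, 24, 32 and 40 h of compound exposure at 37 C.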
Assay [13] in a line: qHTS RealTime-Glo MT Cell Viability Assay in HEK293 cells - 32 hour (AID 1224868). Also: nearly all actives have a fitted effect of over 50% in size. Also: potency is read from the fitted curve at half-maximal effect. Put shortly: (§1)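 Nonlytic real-time viability readout: viable cells convert prosubstrate to NanoLuc substrate, giving luminescence proportional to live cell number. HEK293, 600 cells/well, compound added after 5 h, continuous culture at 37 C.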
The nature of assay [14]: A CellTox Green Cytotoxicity Assay to monitor cytotoxicity in HEK293 cells - 0 hour (AID 1224869). Also: nearly all actives have a fitted effect of over 50% in size. Put shortly:
(§2)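 Cytotoxicity was tracked continuously in HEK293 cells by a DNA-binding dye excluded from viable cells. Compounds were transferred in DMSO 5 h after seeding; fluorescence was recorded at intervals up to 40 h.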

Assay [15] in a line: qHTS RealTime-Glo MT Cell Viability Assay in HepG2 cells - 40 hour (AID 1224870). Also: nearly all actives have a fitted effect of over 50% in size. Also: potency is read from the fitted curve at half-maximal effect. Put shortly:
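Real-time viability: cells seeded at 600 per well together with NanoLuc and cell-permeant prosubstrate, compounds added after 5 h incubation. Luminescence tracked at 0, 8, 16, 24, 32 and 40 h of exposure.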

Assay [16] can be described thus: A CellTox Green Cytotoxicity Assay to monitor cytotoxicity in HEK293 cells - 40 hour (AID 1224871). Also: nearly all actives have a fitted effect of over 45% in size. Also: potency is read from the fitted curve at half-maximal effect. Put shortly:
as §2

Assay [17] in a line: qHTS RealTime-Glo MT Cell Viability Assay in HEK293 cells - 16 hour (AID 1224872). Also: nearly all actives have a fitted effect of over 50% in size. Also: potency is read from the fitted curve at half-maximal effect. An outline of the steps:
as §1

Assay [18] is described as follows: qHTS assay to identify small molecule antagonists of the estrogen related receptor signaling pathway with the pleiotropic PPARgamma coactivator (PGC) from Tox21 10K library (AID 1224841; call rule not given here; also: potency is read from the fitted curve at half-maximal effect). An outline of the steps: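 Antagonism in this quantitative HTS is taken from loss of luciferase signal in PGC/ERR cells. Cells (2,000/well) are treated with compounds in DMSO after a 6 h settling period and read by One-Glo luminescence after 18 h.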

Assay [19] is described as follows: qHTS assay to identify small molecule agonists of the estrogen related receptor signaling pathway with the pleiotropic PPARgamma coactivator (PGC) from Tox21 10K library (AID 1224842). Also: nearly all actives have a fitted effect of over 15% in size. Also: potency is read from the fitted curve at half-maximal effect. Put shortly: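 Luminescence from One-Glo (30 min, room temperature) measured after PGC/ERR cells had 18 h at 37 C with pinned compound (23 nL in DMSO). Cells had been seeded at 2,000 per well and pre-incubated 6 h.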

Assay [20] can be described thus: qHTS assay to identify small molecule agonists of the hypoxia (HIF-1) signaling pathway - cell viability counter screen (AID 1224844; calls by dose curve; also: nearly all actives have a fitted effect of over 50% in size; also: potency is read from the fitted curve at half-maximal effect). Put shortly:
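Tox21 10K compounds were added to HRE-bla ME-180 cells (0.5% dialyzed FBS) and incubated 17 hrs at 37C; ATP-based CellTiter-Glo luminescence then reported cell viability in the same wells.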

Each structure is given as a SMILES string. Values without a mark were called inactive. Results filed as inconclusive are left out. Active and inactive are the calls of the source. Unless noted, calls follow the shape of the dose curve; as a rule, active = well fitted curve in the direction sought with a large enough effect in the repeat runs; inconclusive = weak or mixed curves; inactive = no such curve, though single readings can be large; an effect the other way counts as inactive or inconclusive.
% is scaled to controls: 0 for no effect and ±100 for the full control effect.

Chain of Nuclear receptor subfamily 1 group I member 3 (Homo sapiens) (Q14994 whole entry, looked up): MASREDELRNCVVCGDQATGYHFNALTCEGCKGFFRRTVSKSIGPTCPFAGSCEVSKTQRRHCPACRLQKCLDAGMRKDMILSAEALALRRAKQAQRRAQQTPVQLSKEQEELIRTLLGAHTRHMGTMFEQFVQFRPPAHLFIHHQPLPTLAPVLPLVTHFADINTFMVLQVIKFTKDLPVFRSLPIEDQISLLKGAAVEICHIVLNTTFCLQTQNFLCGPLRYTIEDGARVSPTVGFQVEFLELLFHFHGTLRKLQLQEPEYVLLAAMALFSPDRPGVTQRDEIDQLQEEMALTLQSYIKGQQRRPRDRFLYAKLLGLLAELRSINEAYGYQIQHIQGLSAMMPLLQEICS
Chain of Thyrotropin receptor (Homo sapiens) (P16473 whole entry, looked up): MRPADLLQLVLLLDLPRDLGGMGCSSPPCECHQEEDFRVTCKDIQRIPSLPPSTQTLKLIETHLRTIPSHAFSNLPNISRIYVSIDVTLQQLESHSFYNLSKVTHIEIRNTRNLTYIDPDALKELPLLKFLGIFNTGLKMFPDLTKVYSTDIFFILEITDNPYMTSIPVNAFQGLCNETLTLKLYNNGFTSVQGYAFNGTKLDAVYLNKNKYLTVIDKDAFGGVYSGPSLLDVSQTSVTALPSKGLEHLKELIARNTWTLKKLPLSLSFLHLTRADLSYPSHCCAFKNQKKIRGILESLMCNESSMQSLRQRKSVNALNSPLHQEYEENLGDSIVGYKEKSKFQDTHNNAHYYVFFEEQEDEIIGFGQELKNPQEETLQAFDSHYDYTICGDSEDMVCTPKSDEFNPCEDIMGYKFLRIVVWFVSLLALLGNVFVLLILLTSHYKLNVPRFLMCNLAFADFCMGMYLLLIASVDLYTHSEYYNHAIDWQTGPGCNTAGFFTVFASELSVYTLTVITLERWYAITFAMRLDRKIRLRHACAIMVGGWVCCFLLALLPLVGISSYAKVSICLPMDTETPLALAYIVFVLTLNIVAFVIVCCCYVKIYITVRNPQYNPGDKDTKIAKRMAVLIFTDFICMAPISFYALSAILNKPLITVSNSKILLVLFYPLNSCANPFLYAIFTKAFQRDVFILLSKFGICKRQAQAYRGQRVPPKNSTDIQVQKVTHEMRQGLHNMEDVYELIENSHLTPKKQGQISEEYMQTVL

Take `COc1cccc(N)c1`: the Potency entry in assay [1], in [2], in assay [3], in [4], in [5] and in assay [6] was “inactive” each time. The Potency entry in assay [7], in assay [8], in assay [9], in assay [10], in assay [12] and in assay [13] was “inactive” throughout. The Potency entry in [14], in assay [15], in assay [16] and in [17] was “inactive” in each case. Moreover, the activity change, positive = activation in assay [11] was -25.2%.
Take `CCC1=C[C@@H]2CN(C1)Cc1c([nH]c3ccccc13)[C@@](C(=O)OC)(c1cc3c(cc1OC)N(C)[C@H]1[C@@](O)(C(=O)OC)[C@H](OC(C)=O)[C@]4(CC)C=CCN5CC[C@]31[C@@H]54)C2`: the Potency is 4.22 µM (active) in assay [1]; 2.37 µM (active) in assay [2]; 106 nM (active) in assay [3]; 18.8 µM (active) in [10]; 0.0151 µM (active) in assay [13]; 23.9 µM (active) in [17]. The Potency result in assay [4], in assay [18], in [19], in assay [7], in assay [8] and in assay [9] was “inactive” throughout. The Potency entry in assay [14] is “inactive”. Moreover, the activity change, positive = activation in assay [11] is -48.8% [at 42.5 µM].
For the molecule `CCc1cc(Cc2cc(CC)c(N)c(CC)c2)cc(CC)c1N`, the Potency entry in assay [1], in assay [2], in assay [3], in assay [19], in [20] and in assay [8] was “inactive” each time. Further, the Potency result in assay [12], in assay [14], in [15] and in assay [16] was “inactive” throughout. The Potency in assay [4] is 4.86 µM (active); in assay [18], 21.7 µM (active); in assay [9], 89.8 µM (active); in assay [10], 27.3 µM (active); in assay [13] it was 38.9 µM (active); in assay [17] it was 24.5 µM (active). In addition, the activity change, positive = activation in assay [11] was -60.8%.
With `COc1cccc2c1C(=O)c1c(O)c3c(c(O)c1C2=O)C[C@@](O)(C(=O)CO)C[C@@H]3O[C@H]1C[C@H](N)[C@H](O[C@@H]2CCCCO2)[C@H](C)O1`, the Potency was 7.5 µM (active) in [1]; 8.41 µM (active) in [2]; 944 nM (active) in [3]; 422 nM (active) in assay [19]; 12 µM (active) in [20]; 4.22 µM (active) in [10]. Besides, the values for the Potency in assay [12] and in [15] were 2.13 µM (active) and 1.9 µM (active), respectively. Also, the Potency result in assay [4], in assay [18], in [6], in assay [14] and in [16] was “inactive” throughout. For the same molecule, the activity change, positive = activation in assay [11] is -55.4% [at 42.5 µM].
On to `N/C(=N\N=C\c1ccc(Cl)cc1)N/N=C/c1ccc(Cl)cc1`, for which the Potency result in assay [1], in [2], in assay [3], in [4], in assay [18] and in assay [19] was “inactive” each time. Besides, the Potency result in assay [6], in assay [7] and in assay [14] was “inactive” in each case. Further, the Potency in [20] is 23.9 µM (active); in assay [10], 29.8 µM (active); in assay [16], 23.9 µM (active). Further, in assay [11], the activity change, positive = activation is -44.1% [at 42.5 µM].
On to `O=C1C=CC(=O)N1`, for which the Potency in assay [1] is 55.9 µM (active); in assay [2], 55.9 µM (active); in assay [3] it was 31400 nM (active); in [5] it was 44.4 µM (active); in [6], 7.04 µM (active); in [7] it was 14.6 µM (active). Besides, the Potency was 82.2 µM (active) in assay [9]; 22.5 µM (active) in [12]; 12.6 µM (active) in assay [13]; 22.5 µM (active) in assay [15]; 17.8 µM (active) in assay [16]; 15.9 µM (active) in assay [17]. For the same molecule, the Potency result in assay [4], in [19], in assay [10] and in assay [14] was “inactive” throughout. Also, the activity change, positive = activation in assay [11] was -71.7%.

(Values after PubChem BioAssay (Tox21).)
